Source: PubChem (National Center for Advancing Translational Sciences (NCATS))
DT40 TDP1 no CPT: qHTS for Inhibitors of human tyrosyl-DNA phosphodiesterase 1 (TDP1): qHTS in cells in absence of CPT | Potency, µM (series often up to 46.2 µM), for inactives: at the highest dose activity change, negative = growth inhibition, usual class: inhibitors | DT40 Tdp1-/- hTDP1 cells, no CPT, ATP luminescence, 48 h | 15% of 420,000 active; note: potency is the fitted concentration of half-maximal effect; % is set by controls: 0 for no effect and ±100 for the full control effect; nearly all actives have a fitted effect of over 55% in size
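No-CPT arm: Tdp1-/-;hTDP1 DT40 cells (400/well) plus compounds, incubated ≥48 hr at 37 °C. Readout CellTiter-Glo luminescence.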
HepG2 tox: qHTS for Inhibitors of TGF-b: Cytotox Counterscreen; HepG2 CAGA-GFP viability, ATP luminescence, 18 h; Potency, µM (series often up to 46.1 µM), for inactives: top-dose activity change, negative = cytotoxicity, actives largely listed as cytotoxic; 0.76% of 410,000 active; note: potency is the fitted concentration of half-maximal effect
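HepG2 CAGA-GFP cells (1000/well, DMEM with 1% FBS) received compound, then TGF-beta at 500 pg/mL final, and were incubated 18 hours at 37 degrees C. Viability was read by CellTiter-Glo luminescence. Media-only wells were set as complete cell-killing and DMSO as no toxicity.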
TGFb SMAD3 inh: qHTS for Inhibitors of TGF-b | HepG2 CAGA-GFP TGF-b/SMAD3 reporter, GFP fluorescence, 18 h; TGF-beta stimulated, 500 pg/mL final | 1.2% of 410,000 active | Potency, µM (doses to about 46.1 µM), inactives show top-dose activity, negative = inhibition, most hits filed as inhibitors | AID 588855, 2011; note: potency is the fitted concentration of half-maximal effect; % is set by controls: 0 for no effect and ±100 for the full control effect; nearly all actives have a fitted effect of over 65% in size
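Smad-responsive CAGA-GFP expression was quantified in HEPG2 cells exposed to compounds and 500 pg/mL final TGF-beta for 18 h at 37 degrees C; unstimulated wells defined full inhibition.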
IL-1B inflam inh: qHTS for Inhibitors of Inflammasome Signaling: IL-1-beta AlphaLISA Primary Screen | THP-1 LPS/ATP IL-1B secretion, AlphaLISA, 16 h; active compounds read low | activity change, % at 57.5 µM | 4.7% of 360,000 active; in the data active = activity change below about -50%; inconclusive = mostly about -30% to -49%; note: % is set by controls: 0 for no effect and ±100 for the full control effect
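Secreted IL-1B measured by AlphaLISA bead assay after 16 h compound exposure of THP-1 cells; compounds (final up to 57.5 uM) added 1 h before LPS (250 ng/mL) and ATP (1.25 mM) stimulation; lower signal means less secretion.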
TDP1 inh: qHTS Assay for Inhibitors of Tyrosyl-DNA Phosphodiesterase (TDP1). recombinant TDP1, AlphaScreen DNA substrate cleavage. Tyrosyl-DNA phosphodiesterase 1 (Homo sapiens), Q9NUW8. Potency, µM (highest dose often 130 µM), without a hit: at the highest dose activity change, negative = inhibition, most hits filed as inhibitors. 0.28% of 350,000 active; note: potency is the fitted concentration of half-maximal effect; % is set by controls: 0 for no effect and ±100 for the full control effect; nearly all actives have a fitted effect of over 40% in size
Target sequence (Q9NUW8 whole entry, looked up): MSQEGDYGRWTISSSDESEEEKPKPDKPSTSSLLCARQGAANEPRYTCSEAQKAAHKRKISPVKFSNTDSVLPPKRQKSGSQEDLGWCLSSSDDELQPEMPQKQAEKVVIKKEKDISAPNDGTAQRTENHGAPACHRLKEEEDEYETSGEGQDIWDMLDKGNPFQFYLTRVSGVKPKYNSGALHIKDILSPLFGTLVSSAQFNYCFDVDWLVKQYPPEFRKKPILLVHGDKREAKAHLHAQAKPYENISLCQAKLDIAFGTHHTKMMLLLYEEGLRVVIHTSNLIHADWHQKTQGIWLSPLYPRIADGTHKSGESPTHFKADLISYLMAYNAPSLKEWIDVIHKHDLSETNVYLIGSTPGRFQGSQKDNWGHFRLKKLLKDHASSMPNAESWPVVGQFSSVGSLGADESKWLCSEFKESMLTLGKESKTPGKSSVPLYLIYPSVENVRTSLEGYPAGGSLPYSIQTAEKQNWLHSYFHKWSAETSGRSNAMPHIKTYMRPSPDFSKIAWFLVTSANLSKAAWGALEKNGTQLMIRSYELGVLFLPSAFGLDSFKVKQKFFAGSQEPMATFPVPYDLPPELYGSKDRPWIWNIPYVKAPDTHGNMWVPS
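Here, a 5' biotin and 3' phosphotyrosine-FITC DNA oligonucleotide reports Tdp1 activity: intact substrate bridges AlphaScreen beads, while cleavage leaves a 3' phosphate and drops signal. All incubations at room temperature.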
TDP1 cell CPT: qHTS for Inhibitors of human tyrosyl-DNA phosphodiesterase 1 (TDP1): qHTS in cells in presence of CPT; AID 686979, 2013; chicken DT40 Tdp1-/-;hTDP1 cells + 20 nM CPT, ATP luminescence, 48 h; 12% of 420,000 active; Potency, µM (top dose mostly 46.2 µM), for inactives: at the highest dose activity change, negative = growth inhibition, usual class: inhibitors; note: potency is the fitted concentration of half-maximal effect; % is set by controls: 0 for no effect and ±100 for the full control effect; nearly all actives have a fitted effect of over 55% in size
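Cell growth measured by CellTiter-Glo luminescence after a minimum 48 h, 37 C compound exposure with 20 nM CPT in Tdp1-knockout DT40 cells stably expressing hTDP1, seeded 400/well; qHTS titration format.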
An asterisk follows results filed as active; ? = inconclusive; . = no result given; [ ] = dose if it differs, or a comment. A selection: hits, their analogues and other compounds. The true share with any hit is near 18%. Unless noted, calls come from the whole dose curve; as a rule, active = well fitted curve in the direction sought with a large enough effect; inconclusive = small, poorly fitted or top-dose-only effect, or another doubt; inactive = no such curve, though single readings can be large; an effect the other way counts as inactive or inconclusive.

SMILES	DT40 TDP1 no CPT	HepG2 tox	TGFb SMAD3 inh	IL-1B inflam inh	TDP1 inh	TDP1 cell CPT
COc1cc(F)c(S(=O)(=O)N2CCCN(S(=O)(=O)c3ccc(NC(C)=O)cc3)CC2)c(F)c1	.	.	.	.	0%	.
O=C(NCCc1ccccc1)c1n[nH]c2ccccc12	-23%	1%	-7%	17	-3%	-9%
CCOC(=O)c1c(NC(=O)c2cc(=O)c3c(C)cc(C)cc3o2)sc(C(C)=O)c1C	-21%	-3%	-2%	.	9%	9%
CC[C@]12C(=O)N(C)C[C@H]([C@@H]3C(=O)N(C)C(=O)[C@@H]31)N2C(=O)c1ccccc1	-2%	-7%	-1%	24	.	-1%
CCOC(=O)c1c(-c2cccs2)csc1NC(=O)c1ccco1	-11%	-2%	5%	1	5%	6%
Cc1cc(C(=O)CSc2nnnn2C)c(C)n1-c1ccc2c(c1)OCCO2	?	-4%	0%	-1	9%	?
CCn1c(-c2cccnc2)nc2cc(NC(=O)COC)cc(C(=O)N3CC[C@@H]4CCCC[C@H]4C3)c21	-30%	.	.	.	.	10%
CC(=O)NCCC1CCCCN1C(=O)c1cc(COc2cc(C)ccc2C)on1 (configuration not stated)	-24%	3%	10%	-8	1%	-14%
CN(C)c1ncc2nc(-c3cc(F)cc(F)c3)c(=O)n(Cc3cccs3)c2n1	?	.	.	.	.	-26%
COc1cc(C)c(S(=O)(=O)NCc2cccs2)cc1C	-1%	0%	1%	-12	-2%	5%
Cc1ccc(-c2nc3ccc([N+](=O)[O-])cc3[nH]2)cc1	21µM*	-40%	?	-15	-2%	?
CC(=O)NCCNC(=O)CCCc1nnc2n(CCC(C)C)c(=O)c3sccc3n12	-2%	3%	9%	.	3%	-5%
COc1cc(Cl)c(C)cc1NC(=O)CSc1cc(Cl)ccc1Cl	23µM*	-25%	0%	24	0%	?
CC(C)(C)c1nc2cc(Cl)c([N+](=O)[O-])cc2o1	23µM*	-20%	7.1µM*	?	0%	?
CC(C)c1ccc(/C=C(\C#N)c2nc(-c3cc4ccccc4oc3=O)cs2)cc1	3%	-11%	-1%	.	0%[12.3 µM]	-14%
CN(Cc1nc2ccccc2c(=O)[nH]1)Cc1nc2ccsc2c(=O)[nH]1	0.92µM*	-23%	-24%	30	8%	0.52µM*
CC1C/C(=N\NC(=O)c2ccc(NS(=O)(=O)c3ccc(Br)cc3)cc2)CC(C)(C)C1 (configuration not stated)	-17%	-18%	1%	11	5%	2%
COc1cccc2sc3ccc(NCc4ccc5c(c4)OCO5)cc3c(=O)c12	?	-7%	-9%	-1	.	?
O=C(CC(C(=O)O)P(=O)(c1ccccc1)c1ccccc1)c1ccccc1 (configuration not stated)	0%	-9%	7%	-50*	0%	-19%
COc1ccc(CNC(=O)CNC(c2ccccc2)c2ccccc2)cc1OC	7.3µM*	-2%	6%	-12	4%	-5%
C=C(C)C(O)C(CC/C=C(\C)C(=O)OCC)OC (configuration not stated)	.	.	.	.	3%[21 µM]	.
COC(=O)c1cccc2c1NC(=O)C2=O	21µM*	-15%	?	17	3%	-3%
CCN1CCCc2cc(CN(CCN3CCOCC3)C(=O)Nc3ccc(C)c(C)c3)ccc21	26µM*	-38%	?	?	11%	?
COc1ccc(C)cc1S(=O)(=O)NCC(c1ccc2c(c1)OCO2)N1CCN(C)CC1 (configuration not stated)	-30%	-2%	-9%	-22	.	-19%
Cc1ccc(-n2ccnc(SCC(=O)NCCc3ccccc3)c2=O)cc1F	15µM*	-4%	0%	-25	-2%	?
SMILES	DT40 TDP1 no CPT	HepG2 tox	TGFb SMAD3 inh	IL-1B inflam inh	TDP1 inh	TDP1 cell CPT
Cc1cc(OCc2cc(C(=O)N(C)C3CCOC3)no2)cc(C)c1Cl (configuration not stated)	16µM*	-17%	-2%	-18	1%	16µM*
COc1ccc(C(=O)CC(=O)c2ccccc2)cc1	?	-52%	0%	-13	.	-17%
O=C(CSCc1ccc(Cl)cc1)Nc1ccc(S(=O)(=O)N2CCCCCC2)cc1	?	-26%	?	22	3%	?
CCCCCSc1nc2sc3c(c2c(=O)n1-c1ccc(OC)cc1)CCN(C(C)=O)C3	26µM*	-7%	?	.	9%	?
CC(C)CCN(C(=O)c1csnn1)C(C(=O)NC1CCCC1)c1ccc(F)cc1 (configuration not stated)	-29%	-9%	3%	-63*	.	-16%
Cc1ccc2c(c1)c(C)cc[n+]2Cc1ccccc1	2.9µM*	-25%	-7%	19	5%	2.6µM*
COC(=O)[C@]1(C)N[C@H](CN(C)S(=O)(=O)c2ccc(C)cc2)[C@@H]2C(=O)N(Cc3ccccc3)C(=O)[C@@H]21	-25%	-1%	-7%	-15	1%	-8%
CCc1ccc(NC(=O)c2ccc(F)c(S(=O)(=O)N(CC)c3ccccc3)c2)cc1	8.2µM*	5%	11%	18	1%	?
COc1ccc(C(=O)NCC(c2cccnc2)N2CCc3ccccc32)cc1 (configuration not stated)	?	-16%	?	.	-5%	9.2µM*
C/C(=N/Nc1nc(C)cc(-c2ccccc2)n1)c1ccco1	?	-40%	?	-11	2%	21µM*
O=C(c1ccncc1)N1CCC2(CC1)CCN(c1ccc(-c3ccccc3)cc1)CC2	?	.	.	.	.	6.5µM*
CN(C)CCNC(=O)CN1N=C(c2ccccc2)CCC1=O	-2%	-22%	-2%	.	3%	-5%
Cc1oc2c(O)c(O)ccc2c(=O)c1-c1ccccc1	?	-11%	-15%	86	5%	0%
Cc1ccc2c(c1)C1CN(C)CCC1N2C(=O)COc1ccc(N(C)C(=O)c2ccccc2)cc1 (configuration not stated)	13µM*	-8%	?	0	-1%	5.2µM*
CC(=O)NC(c1ccc(Cl)cc1)c1c(O)ccc2ccc(O)cc12 (configuration not stated)	?	-22%	1%	0	5%	?
